# Assay outcomes as filed in PubChem.
# Only a sample is shown.
# aSyn 5UTR act = Activators via SNCA 5'UTR binding, MLPCN; alpha-synuclein 5'UTR reporter, activators screen; activity score, % (tested at 7.5 µM), hits read low; 7.1% of 300,000 active; AID 1814; in the data active = activity score below about -60%
# * hit, by the source's call.
SMILES,aSyn 5UTR act
Cc1cc(C)c2sc(NNC(=O)c3ccc(S(=O)(=O)N4CCc5ccccc5C4)cc3)nc2c1,77.4
Oc1[nH]c2ccccc2c1N=Nc1nncc2ccccc12,-62.2*
CCOc1ccc(NC(=S)NCc2nc3ccccc3[nH]2)cc1,-69.3*
Cc1nc2c(cc(Oc3ccc(S(=O)(=O)N4CCOCC4)cn3)c3ccsc32)s1,-88.7*
CC(C)(C)C(=O)Nc1sc2c(c1C#N)CCCCC2,-78.0*
COc1cc(CNC(C)c2ccccc2)cc(Br)c1OCc1ccc(F)cc1 (stereo not given),58.7
N/C(=N\OC(=O)c1cccc(Br)c1)c1ccncc1,-137.9*
C=CCc1ccc(OCCn2nnc3ccccc32)c(OC)c1,-248.1*
COc1ccc(Nc2cc(C)c3c(O)cccc3n2)cc1,-140.4*
NC(=S)N/N=C/c1cccc(O)c1O,-94.0*
O=C(NCCS(=O)(=O)NCCc1ccccc1)c1ccc2c(c1)OCO2,-119.9*
COCCn1c(COc2ccc(OC)cc2)nc2ccccc21,-82.1*
COc1ccc(NC(=O)Nc2ccc3c(c2)OCO3)c(C)c1,-80.9*
OCc1ccc(N=Nc2ccccc2)cc1,-83.6*
O=C(NCC1CCCO1)c1sc2ccccc2c1Cl (stereo not given),-105.6*
Cc1ccc(C(=O)NCCc2csc(C)n2)cc1,-80.7*
Cc1cccc(-n2c(N)c(C(=O)NCCN3CCOCC3)c3nc4ccccc4nc32)c1,-82.5*
Cc1cc(C(=O)CSc2nnnn2C)c(C)n1Cc1ccco1,-109.5*
Cc1ccc(O)c(NC(=O)c2cc([N+](=O)[O-])ccc2Cl)c1,-62.0*
Cc1cccc(NCc2nc3ccccc3n2C)c1,-192.8*
CCOC(=O)c1[nH]cnc1N=Nc1c(O)ccc2ccccc12,90.6
COc1ccccc1NC(=O)N(Cc1ccco1)Cc1cc2ccc(C)c(C)c2[nH]c1=O,50.8
C=CCOc1ccc(/C=C2\SC(N3CCCCC3)=NC2=O)cc1,-66.3*
CCN1CCN(c2ccc(NC(=O)c3cccc(F)c3)cc2Cl)CC1,-81.7*
O=C(/C=C/Nc1ccc(F)c(F)c1)c1ccc(Br)cc1,-191.7*
SMILES,aSyn 5UTR act
COc1ccc2oc(-c3ccc(C)c(NC(=O)CSc4ccc(Cl)cc4)c3)nc2c1,-133.3*
CC1CCCN(C(C(=O)NC2CCCCC2)c2cc3c(cc2[N+](=O)[O-])OCO3)C1 (stereo not given),-81.2*
CCOC(=O)CCSc1nc(C)c2cc(C)ccc2n1,-86.6*
O=C(Nc1ccc(Cl)cc1)Nc1cccnc1,-66.2*
O=[N+]([O-])c1ccc(O)c(/C=N/Nc2ccccn2)c1,95.2
CCOC(=O)C(C)On1c(-c2ccc(Cl)cc2)nc2ccc([N+](=O)[O-])cc21 (stereo not given),-175.8*
O=C1N/C(=C/c2ccc(Br)s2)C(=O)N1c1ccccc1,-81.0*
O=C(Nc1ccc(Cl)c(Cl)c1)c1cccnc1,-102.3*
CC(C)CNC(=S)NC(=O)c1ccccc1Cl,-93.2*
CC1CCN(C(=O)CSc2nc3ccccc3[nH]2)CC1,-105.1*
Cc1ccc(N/N=C/C=C/c2ccco2)cc1,-157.1*
Cc1cccc(C)c1OCC(=O)Nc1cccc(-c2nnc(-c3ccccc3)o2)c1,-90.9*
O=C(COC(=O)c1ccccc1NC(=O)c1ccco1)NCCC1=CCCCC1,-91.9*
c1ccc(-c2nnc(SCCC3OCCCO3)o2)cc1,-111.3*
O=C(Nc1nnc(C(F)(F)F)s1)C1COc2ccccc2O1 (stereo not given),-69.1*
COc1cc(OC)nc(NC(=S)NC(=O)c2ccccc2)n1,-69.1*
CC(=O)c1ccc(NC(=O)c2cc3ccccc3o2)cc1,-128.3*
C=Cc1cccc(NC(=O)COc2ccccc2)c1,-106.9*
CSc1ccccc1C(=O)Nc1ccc2c(c1)CCC2,-135.2*
Clc1ccc(Cn2nc(-c3ccccc3)nc2-c2ccccc2)cc1,-114.2*
COC(=O)Cc1[nH]n(-c2nc3ccccc3s2)c(=O)c1C(C)=Nc1ccc(C)cc1,97.5
CCOc1ccc(C(=O)NC(Cc2ccccc2)C(=O)OC)cc1 (stereo not given),-103.9*
CC(NC(=O)c1sc2ccccc2c1Cl)C1CCCO1 (stereo not given),-65.4*
COc1cc(/C=N/NC(=O)c2ccncc2)ccc1OCc1cnc(Cl)s1,-152.9*
COc1ccc(NC2=Nc3ccccc3CC2)cc1,-137.5*
SMILES,aSyn 5UTR act
Nc1c(C(=O)Nc2ccccc2Cl)nnn1-c1ccc2c(c1)OCCO2,-216.0*
COc1ccc(NC(=O)CSc2nc(N)c(C(=O)Nc3ccc(N(C)C)cc3)s2)cc1,-66.2*
Oc1ccc(-c2csc(Nc3ncccn3)n2)c(O)c1,-165.4*
O=C(CCS(=O)(=O)c1ccccc1)Nc1nc2cc3c(cc2s1)OCO3,-64.6*
COc1ccccc1-c1cc(C(=O)N2CCOCC2)no1,-125.0*
Clc1ccc2c(N/N=C/c3cccnc3)ccnc2c1,-81.2*
CC1(C)CC(=O)C=C(NNC(=O)c2ccccc2O)C1,-92.6*
COc1ccc(C2OC3=C(Nc4cc(C)c(C)cc4N3)C2=O)cc1 (stereo not given),-98.2*
O=C(Nc1ccc(NC(=O)c2cccs2)cc1)c1cccs1,-140.8*
Cn1nnc(NC(=O)c2ccc3ccccc3c2)n1,-62.8*
COC(=O)c1c(C)[nH]c(O)c1C=Nc1ccc(C(C)C)cc1,-71.3*
Clc1ccc(Br)cc1-c1nc(-c2ccncc2)no1,-188.5*
